Experimental findings from PubChem BioAssay (NCI) are described below.

Compounds without any hit were thinned out: in the full panel of roughly 83,000, 20% have a hit.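 Testing used 96-well plates and a 48-hour single-concentration exposure. Example: -40 means 40% of the starting cells died.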 Unmarked numbers belong to inactive results. Active and inactive are the calls of the source. The calls were made as follows: active = growth percent below 10; inactive = the rest.

Common to all, as to test: NCI-60 one-dose screen, 48 h (100 = growth as untreated, 0 = no growth, -100 = all killed)
Common to all, as to conditions: 10 µM unless noted

Assay [1] has as its system SK-MEL-2 melanoma.
Assay [2] deals with EKVX NSCLC.
Assay [3] relates to SN12C renal.
For assay [4], the system named is UO-31 renal.
Assay [5] concerns TK-10 renal.
Assay [6] concerns ACHN renal.
For assay [7], the system named is CAKI-1 renal.
Assay [8] deals with A498 renal.
Assay [9] deals with CCRF-CEM leukemia.
In assay [10] the test system is MOLT-4 leukemia.

Consider `N/C(=N\c1nc2ccccc2s1)NC(=O)Nc1ccc(Cl)cc1Cl`, for which the growth in [1] was -49.9% (active); in assay [2], -42.5% (active); in assay [3], -88.7% (active); in assay [4] it was -93% (active); in assay [5], -84.9% (active); in [6], -87.4% (active). In addition, the growth in assay [7] is -87.7% (active); in assay [8], -84.6% (active); in assay [9] it was 5.6% (active); in assay [10], 6.86% (active).
As for `O=C(N=Nc1c(O)[nH]c2ccc(Cl)cc12)c1ccc2nc(-c3ccccc3)[nH]c2c1`, the growth was 43.4% in assay [1]; 92.4% in [2]; 42% in assay [3]; 78.8% in assay [4]; 143% in [5]; 68.4% in assay [6]. Besides, the growth in assay [7] is 89.3%; in assay [8], 137%; in assay [9], 41.7%; in assay [10], 27.3%.
With `C=C1CCC2C3(C)COC(c4cc(F)cc(F)c4)OC3CCC2(C)C1CC(O)C1=CCOC1=O` (stereo not given), the growth is 57.2% in assay [1]; 83.3% in assay [2]; 48.1% in [3]; 49.6% in assay [4]; 110% in assay [5]; 67.8% in [6]. The growth in assay [7] was 60.3%; in assay [8], 120%; in assay [9], 16.8%; in assay [10], 33.7%.
Regarding `CN(C)CCn1c2ccccc2c2nc3cc4ccccc4cc3nc21`, the growth in assay [1] was 60.1%; in [2], 36.8%; in assay [3], 32.3%; in assay [4] it was 12.3%; in assay [5] it was 53%; in assay [6] it was 7.52% (active). Moreover, the growth is 4.76% (active) in [7], 80.8% in assay [8], 18.3% in assay [9] and 7.22% (active) in assay [10].
For the compound `COc1ccc(CCC2c3c(cc4c(c3OC)OCO4)CCN2C)cc1` (stereo not given), the growth in [1] is -62.7% (active); in [2], -17.3% (active); in assay [3], -18.6% (active); in assay [4], -21.9% (active); in [5] it was -14.7% (active); in assay [6], -16.5% (active). For the same compound, the growth was 0.732% (active) in [7], 13.2% in assay [8], 4.55% (active) in assay [9] and -4.81% (active) in [10].
Take `COc1ccc(/C=C/c2nc3ccccc3c(=O)n2CC(=O)Nc2ccc(OC)cc2)cc1`: the growth in assay [1] is 96%; in assay [2], 114%; in assay [3] it was 57.3%; in assay [4], 46.9%; in assay [5], 48.2%; in assay [6], 14%. For the same compound, the growth in assay [7] was 47.3%; in assay [8], 130%; in assay [9] it was 63.6%; in [10], 78.2%.
As to `COc1cc(C2CC(c3cc(OC)c(OC)c(OC)c3)=NN2c2ccccc2)ccc1OCc1ccc(C)cc1` (stereo not given), the growth in assay [1] is 88.1%; in assay [2], 94.1%; in assay [3], 95.1%; in assay [4], 84.8%; in assay [5], 118%; in assay [6], 99.6%. In addition, the growth in assay [7] was 77.8%; in [8], 102%; in [9], 106%; in [10] it was 91.6%.
Regarding `CC(=O)c1cccc(NC(=O)CCC(=O)NS(=O)(=O)c2ccc(C)cc2)c1`, the growth in assay [1] was 115%; in assay [2] it was 99.5%; in assay [3] it was 111%; in [4], 92.5%; in assay [5] it was 103%; in assay [6], 105%. Also, the growth in [7] was 101%; in assay [8] it was 137%; in assay [9], 99%; in assay [10], 107%.
For `C#CCOc1ccc(/C=N/Nc2nc(-c3ccc(Cl)cc3)cs2)cc1OC`, the growth in assay [1] is 38%; in assay [2], 59.5%; in assay [3], 67.7%; in [4], 52.5%; in [5] it was 131%; in [6] it was 68.6%. Moreover, the growth in [7] was 52.6%; in assay [8] it was 69.8%; in assay [9], 36.2%; in assay [10], 21.7%.
On to `N#Cc1cnn(C(=O)c2ccccc2Br)c1NC(=O)c1ccc(Br)cc1Cl`, for which the growth was 111% in assay [1]; 100% in assay [2]; 104% in assay [3]; 85.9% in [4]; 101% in [5]; 103% in assay [6]. The growth in [7] is 94.5%; in assay [8] it was 106%; in assay [9] it was 94.5%; in assay [10] it was 99.9%.
As for `Cc1ccc(NC(=O)CN2CCN(c3ncnc4c3cnn4-c3ccccc3)CC2)cc1`, the growth is 87.8% in assay [1]; 81% in [2]; 74.6% in assay [3]; 63% in [4]; 152% in [5]; -32.7% (active) in assay [6]. Moreover, the growth is 77.8% in assay [7], 104% in assay [8], 78.4% in assay [9] and 68.1% in [10].
For `N/C(=N\N=C\c1ccc([N+](=O)[O-])cc1)c1c(N)nc(=S)[nH]c1-c1ccc(Cl)cc1Cl`, the growth in assay [1] is 93.4%; in assay [2], 98.9%; in [3] it was 96.1%; in assay [4], 98.3%; in assay [5] it was 142%; in [6] it was 88.9%. Besides, the growth is 78.9% in [7], 160% in assay [8], 106% in assay [9] and 94% in assay [10].
For the compound `CN1CCc2c(sc3ncnc(N/N=C/c4ccc(Cl)cc4Cl)c23)C1`, the growth in assay [1] was 9% (active); in assay [2], 33.1%; in [3] it was -32.8% (active); in [4], -95.7% (active); in assay [5], -84% (active); in [6], -66.6% (active). Further, the growth is -61.6% (active) in assay [7], 28.5% in [8], -8.48% (active) in assay [9] and 1.96% (active) in assay [10].
Consider `N#Cc1c(-c2ccc(Cl)cc2)nc2n[nH]c(-c3ccc(Cl)cc3)c2c1-c1ccc(C(F)(F)F)cc1`, for which the growth in assay [1] was -66.9% (active); in assay [2] it was -10.5% (active); in [3] it was -5.91% (active); in assay [4], -1.42% (active); in assay [5], 15.9%; in [6], 2.15% (active). In addition, the growth was -20.1% (active) in assay [7], 50.5% in assay [8], -7.76% (active) in assay [9] and 12.8% in assay [10].
As to `O=C(c1ccc(OCCN2CCOCC2)cc1)C1[C@H](c2ccc(Cl)cc2)[C@@H](c2ccccc2)NC12C(=O)Nc1ccc(Br)cc12` (stereo not given in full), the growth in assay [1] is 28.3%; in assay [2] it was 19.8%; in [3], -8.07% (active); in [4], 15.1%; in assay [5], 40.2%; in assay [6], 5.53% (active). Also, the growth in assay [7] was 15.4%; in assay [8], 91.5%; in assay [9], 20.7%; in assay [10], -33.9% (active).
As to `COc1ccc(C2=NN(c3ccccc3)C(c3ccc(OC)c(OCc4ccccc4)c3)C2)cc1OC` (stereo not given), the growth in assay [1] was 94.1%; in [2], 92.4%; in assay [3], 104%; in assay [4] it was 91.7%; in assay [5], 125%; in assay [6], 110%. Further, the growth in [7] is 76.7%; in assay [8] it was 101%; in [9], 106%; in assay [10], 97%.
On to `COc1ccc(Cc2nn(CC(=O)N/N=C/c3ccc(F)cc3)c(=O)c3c(C)noc23)cc1`, for which the growth in [1] was 70.5%; in assay [2], 29.8%; in assay [3], -0.271% (active); in assay [4], -48% (active); in assay [5] it was -3.12% (active); in assay [6] it was -39.4% (active). In addition, the growth was 10.2% in assay [7], -57.5% (active) in [8], 70.4% in assay [9] and 92.6% in assay [10].
`COc1ccc(NC(=O)[C@@H](N)Cc2ccccc2)cc1C(=O)Nc1cccc(C2CC(=O)c3c(cc(OC)c(OC)c3OC)O2)c1` (stereo not given in full): the growth in assay [1] was 77.9%; in assay [2] it was 72.9%; in assay [3] it was 56.4%; in [4], 33.8%; in assay [5], 94.8%; in assay [6] it was 54.2%. The growth is 54.1% in assay [7], 96.3% in assay [8], 15% in assay [9] and 19.5% in assay [10].
With `COc1cc(-c2nc3cc(Cl)c(Cl)cc3[nH]2)ccc1OCc1nnc(-c2cccs2)o1`, the growth in [1] was 65.7%; in assay [2], 91.3%; in assay [3], 33.7%; in [4], 62.5%; in assay [5], 125%; in assay [6] it was 36%. The growth in assay [7] was 67.7%; in [8], 121%; in assay [9], 91.8%; in assay [10], 62.8%.
With `Cc1ncsc1-c1ccc(CNC(=O)[C@@H]2C[C@@H](O)CN2C(=O)[C@@H](NC(=O)C2(F)CC2)C(C)(C)C)c(OCCOCCOCCOCCOc2nc(Nc3cc(S(C)(=O)=O)ccc3N[C@@H](c3cccc4c3OC(F)(F)O4)c3ncccc3Cl)nc(N3CCNCC3)n2)c1`, the growth in [1] is 112%; in assay [2] it was 80.8%; in assay [3], 80.9%; in assay [4], 98.5%; in [5] it was 109%; in [6], 98.9%. The growth was 101% in assay [7], 116% in assay [8], -9.39% (active) in assay [9] and -5.45% (active) in assay [10].
With `O=[N+]([O-])c1ccc(/C=C/c2nc3ccccc3n3c(=S)[nH]nc23)cc1`, the growth in [1] is 86.3%; in assay [2], 70.7%; in assay [3] it was 71.1%; in assay [4], 47.7%; in assay [5], 127%; in assay [6] it was 72.7%. For the same compound, the growth in assay [7] was 75.2%; in assay [8] it was 91.9%; in assay [9] it was 69.8%; in assay [10] it was 75.5%.
`CCCCOc1ccc(NC(=O)c2sc3nc(C)ccc3c2N)cc1`: the growth in [1] was 49.2%; in assay [2], 6.14% (active); in assay [3], 21.1%; in assay [4], 1.84% (active); in [5], -20.1% (active); in assay [6], -19.3% (active). The growth in assay [7] was 26.5%; in assay [8], 37.1%; in assay [9] it was 42%; in assay [10], 48%.
Consider `NS(=O)(=O)c1ccc(N=Nc2c(O)n(CC(=O)Nc3ccccc3)c3ccccc23)cc1`, for which the growth is 42.7% in assay [1]; 38.4% in [2]; 52.7% in assay [3]; 31.1% in [4]; 84% in [5]; 11% in assay [6]. The growth in assay [7] was 7.36% (active); in assay [8], 60%; in [9] it was 50.2%; in [10] it was 7.09% (active).
On to `COc1ccc(/C=C/c2nc3ccccc3c(=O)n2CC(=O)Nc2ccc(Cl)cc2)cc1`, for which the growth is 99.9% in [1]; 89.3% in assay [2]; 55.3% in assay [3]; 79.5% in assay [4]; 116% in assay [5]; 50.7% in assay [6]. Further, the growth was 43.1% in [7], 118% in assay [8], 108% in [9] and 82.2% in assay [10].
As for `NS(=O)(=O)c1ccc(CCNC(=O)CSc2ccc(-c3ccc(Br)cc3)nn2)cc1`, the growth in [1] was 56.4%; in assay [2], 74.3%; in [3], 80.7%; in [4] it was 56.4%; in assay [5], 72.2%; in assay [6] it was 59.6%. Also, the growth in assay [7] was 65.3%; in assay [8], 78.4%; in assay [9] it was 54.3%; in [10], 39%.
Turning to `COCOc1cc2oc(C(=O)N[C@@H](Cc3ccccc3)C(O)C(=O)NCc3ccccc3)c(C)c(=O)c2cc1OCOC` (stereo not given in full), the growth in [1] was 79.7%; in assay [2], 107%; in [3], 51.9%; in assay [4], 87.1%; in [5], 63.2%; in [6], 66.9%. In addition, the growth is 84.7% in assay [7], -35.2% (active) in assay [8], 104% in [9] and 97.3% in assay [10].
